Test results from PubChem BioAssay (EPA / NIEHS).
Several values for one entry are separate records, joined by “and”; a condition that tells them apart may be missing. Identical values can stand only once. Results filed as inconclusive are left out. Where a structure was tested more than once in an assay, its records may differ in their call. Activity calls are given as the source filed them. How the source made its calls: active means hit-call score of the fitted dose curve at least 0.9, where 1 is the maximum; inconclusive means response in the unintended direction; inactive means score below 0.9.

Assays:
[1] = TOX21_p53_BLA_p2_viability: Viability Assessment in the Tox21 HCT-116 p53 Agonism Beta-lactamase Assay, Phase 2 (AID 2283591);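 further: compound exposure lasted 16 h at 37 °C; actives lower the ATP signal meaning cytotoxicity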
How it was run: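 Cytotoxicity readout: CellTiter-Glo ATP luminescence, 30 min at room temperature, after the beta-lactamase read. Cells were HCT116 exposed 16 h at 37C to compounds pin-transferred at 217-fold dilution from DMSO stocks.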

[2] = target: Cellular tumor antigen p53 (Homo sapiens) (UniProt P04637); assay: TOX21_p53_BLA_p2_ratio: Tox21 HCT-116 p53 Agonism Beta-lactamase Assay, Ratio, Phase 2 (AID 2283592)
How it was run: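 Cleaved-to-uncleaved substrate ratio (460 vs 530 nm) measured in HCT116 cells with an inducible beta-lactamase reporter linked to p53 activity. Compounds incubated 16 h at 37C before 2 h room-temperature CCF4-AM loading.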

[3] = TOX21_p53_BLA_p3_viability: Viability Assessment in the Tox21 HCT-116 p53 Agonism Beta-lactamase Assay, Phase 3 (AID 2283593);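 further: cells exposed to compound for 16 h before reading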
How it was run: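 Cellular ATP was quantified by CellTiter-Glo luminescence, read after 30 min at room temperature. Beforehand, HCT116 cells (4000/well) received compound 5 h post-seeding, 217-fold diluted from DMSO, then incubated 16 h at 37C.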

[4] = target: Cellular tumor antigen p53 (Homo sapiens) (UniProt P04637); assay: TOX21_p53_BLA_p3_ratio: Tox21 HCT-116 p53 Agonism Beta-lactamase Assay, Ratio, Phase 3 (AID 2283596)
How it was run: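 Cells were seeded at 4000/well, rested 5 h at 37C, then dosed with DMSO compound solutions (217-fold dilution) for 16 h. CCF4-AM substrate was loaded for 2 h at room temperature, and the 460/530 nm emission ratio was fitted for gain of signal versus DMSO.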

[5] = TOX21_p53_BLA_p4_viability: Viability Assessment in the Tox21 HCT-116 p53 Agonism Beta-lactamase Assay, Phase 4 (AID 2283597);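 further: hits lower the luminescence signal meaning cytotoxicity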
How it was run: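 Viability is taken as cellular ATP: after 16 h compound exposure of HCT116 cells and a 2 h room-temperature CCF4-AM substrate step, CellTiter-Glo reagent is added and luminescence is measured 30 min later.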

[6] = target: Cellular tumor antigen p53 (Homo sapiens) (UniProt P04637); assay: TOX21_p53_BLA_p5_ratio: Tox21 HCT-116 p53 Agonism Beta-lactamase Assay, Ratio, Phase 5 (AID 2283599)
How it was run: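 Beta-lactamase reporter ratio (blue 460 nm over green 530 nm, 405 nm excitation) after 2 h CCF4-AM loading, in HCT-116 cells exposed 16 h at 37 C to compounds pinned at 217-fold dilution. Increases relative to DMSO baseline scored.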

[7] = TOX21_p53_BLA_p5_viability: Viability Assessment in the Tox21 HCT-116 p53 Agonism Beta-lactamase Assay, Phase 5 (AID 2283600)
How it was run: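 Viability is taken from cellular ATP content, measured by luciferase luminescence in the same wells after the beta-lactamase ratio read. Cells are seeded at 4000 per well and exposed to DMSO-dissolved compounds, diluted 217-fold, for 16 h.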

[8] = target: Cellular tumor antigen p53 (Homo sapiens) (UniProt P04637); assay: TOX21_p53_BLA_p4_ratio: Tox21 HCT-116 p53 Agonism Beta-lactamase Assay, Ratio, Phase 4 (AID 2283601)
How it was run: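 Signal is the blue/green (460nm/530nm) ratio of cleaved versus uncleaved CCF4-AM substrate, read after 2 h substrate loading. Cells were HCT116 carrying the p53-responsive beta-lactamase reporter, dosed 16 h at 37C, 5% CO2; CellTiter-Glo measured in parallel.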

Measured: AC50

Cellular tumor antigen p53 (Homo sapiens), sequence (P04637 whole entry, looked up): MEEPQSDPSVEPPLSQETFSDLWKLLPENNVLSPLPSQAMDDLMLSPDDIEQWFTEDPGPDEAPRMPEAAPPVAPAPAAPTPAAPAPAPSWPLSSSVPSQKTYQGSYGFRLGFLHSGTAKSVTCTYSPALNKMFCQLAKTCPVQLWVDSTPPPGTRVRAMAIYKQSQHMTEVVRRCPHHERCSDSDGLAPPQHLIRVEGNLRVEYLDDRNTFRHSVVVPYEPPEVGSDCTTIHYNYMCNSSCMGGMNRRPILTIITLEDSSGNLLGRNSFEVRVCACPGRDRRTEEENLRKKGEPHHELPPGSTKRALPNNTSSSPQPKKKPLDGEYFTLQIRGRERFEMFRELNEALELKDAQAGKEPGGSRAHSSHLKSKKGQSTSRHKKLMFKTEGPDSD

CCNc1nc(NC(C)C)nc(OC)n1
not listed: [8]
inactive: all other assays above

C[C@]12CC[C@H](O)C[C@H]1CC[C@@H]1[C@@H]2CC[C@]2(C)[C@@H](c3ccc(=O)oc3)C[C@H]3O[C@]132
active: [1] 0.859 µM | [3] 0.978 µM | [5] 1.23 µM | [7] 1.04 µM
inactive: [2] | [4] | [6] | [8]

CC(C)[C@@]1(NC(=O)[C@@H]2C[C@@H]3c4cccc5[nH]cc(c45)C[C@H]3N(C)C2)O[C@@]2(O)[C@@H]3CCCN3C(=O)[C@H](Cc3ccccc3)N2C1=O
active: [5] 33.9 µM
inactive: [1] | [2] | [3] | [4] | [5] | [6] | [7] | [8]

BrCC(Br)C1CCC(Br)C(Br)C1 (stereo not given)
inactive: all assays above

FC(F)(F)c1cccc(C2=CCN(CCc3ccc4ccccc4c3)CC2)c1
inactive: [1] | [2] | [3] | [4] | [5]

Cc1nnc2n1-c1sc(CCc3ccc(CC(C)C)cc3)cc1C(c1ccccc1Cl)=NC2C (stereo not given)
active: [1] 23 µM | [2] 31 µM | [3] 29 µM | [4] 27.4 µM | [5] 24.8 µM | [6] 39.8 µM | [7] 23 µM | [8] 42.2 µM

ClC(Cl)(Cl)Br
inactive: all assays above

CCC[CH2][Sn]([CH2]CCC)([O]C(C)=O)[O]C(C)=O
active: [3] 17.7 µM | [4] 32.2 µM
inactive: all other assays above

S=C=S
not listed: [8]
inactive: all other assays above

CC(=O)[O][Sn]([c]1ccccc1)([c]1ccccc1)[c]1ccccc1
active: [1] 2.52 µM | [2] 6.42 µM | [3] 2.87 µM | [4] 17.7 µM | [5] 2.42 µM | [6] 18.4 µM | [7] 11.2 µM | [8] 8.98 µM

Oc1cc(Cl)c(Cl)c(Cl)c1
active: [1] 44.1 µM | [2] 10.2 µM | [4] 17.3 µM | [5] 69.4 µM | [6] 13.2 µM | [8] 37.5 µM
inactive: [3] | [7]

Clc1ccc(-c2ccc(Cl)c(Cl)c2Cl)c(Cl)c1Cl
not listed: [7] | [8]
inactive: all other assays above

CN1CCN=C(c2ccccc2)c2cc(Cl)ccc21
active: [2] 0.000141 µM | [6] 0.000104 µM | [7] 0.000386 µM | [8] 2.67e-05 µM
inactive: all other assays above

O=C1c2ccccc2C(=O)C1C(=O)C(c1ccccc1)c1ccccc1
active: [2] 37.1 µM | [5] 44 µM | [8] 36.6 µM
inactive: all other assays above

CC(Cl)C(=O)O (stereo not given)
not listed: [8]
inactive: all other assays above

C[C@]12CC[C@@H]3c4ccc(OC(=O)N(CCCl)CCCl)cc4CC[C@H]3[C@@H]1CC[C@@H]2OP(=O)(O)O
active: [2] 8.82 µM and 26.6 µM | [4] 7.01 µM and 23.1 µM | [6] 7.78 µM and 24.6 µM | [8] 8.9 µM and 36.3 µM
inactive: [1] | [3] | [5] | [7]

Fc1ccc(C(OCCN2CCN(CCCc3ccccc3)CC2)c2ccc(F)cc2)cc1
active: [1] 33 µM | [2] 33.7 µM | [3] 31 µM | [4] 24.9 µM | [5] 25.1 µM | [6] 40.4 µM | [7] 38.4 µM | [8] 39 µM

CCC(C)(S(=O)(=O)CC)S(=O)(=O)CC
inactive: all assays above

CCCCCCC(=O)CCCCCC/C=C/C[C@@H](O)[C@H](O)[C@@](N)(CO)C(=O)O
inactive: all assays above

CCCCCc1cc(O)c2c(c1)OC(C)(C)[C@@H]1CCC(C)=C[C@@H]21
active: [1] 24.4 µM | [2] 41.7 µM | [3] 23.4 µM | [4] 40.4 µM | [5] 21.4 µM | [6] 43.1 µM | [7] 32.8 µM | [8] 40 µM

CCCCCc1cc(O)c2c(c1)OC(C)(C)c1ccc(C)cc1-2
active: [1] 14.4 µM | [2] 22.3 µM | [3] 30.1 µM | [4] 34.4 µM | [5] 14.9 µM | [6] 23.9 µM | [7] 19.8 µM | [8] 29.9 µM

O=P1(N(CCCl)CCCl)NC(OO)CCO1 (stereo not given)
inactive: all assays above

O=[N+]([O-])c1ccccc1CCl
inactive: all assays above

Clc1ccc(CO/N=C(\Cn2ccnc2)c2ccc(Cl)cc2Cl)c(Cl)c1
inactive: [3] | [7]
active: [1] 23 µM | [2] 38.7 µM | [4] 42.8 µM | [5] 33.4 µM | [6] 36.3 µM | [8] 33 µM
